# Source: PubChem (several laboratories)
# Jurkat NFkB inh = inhibitors of induced NF-kB luciferase reporter, primary screen, TCR NF-kB activation inhibitor project, cell-based, luminescence, uHTS; Jurkat, PMA/ionomycin-induced NF-kB luciferase reporter; inhibition, % at 4 µM; actives 0.53% (n = 330,000); in the data active = inhibition above about 50%
# 697 NFkB inh = inhibitors of PMA/ionomycin-induced NF-kB reporter, 697 cells, primary screen, B-cell NF-kB inhibitor project, cell-based, luminescence, uHTS. 697 B-cell NF-kB luciferase reporter, 16 h. inhibition, % at 4 µM. actives 0.33% (n = 330,000). AID 435022, 2010; in the data active = inhibition above about 35%
# EBV LMP1 NFkB = EBV LMP1-driven NF-kappaB luciferase reporter inhibitors, primary screen, cell-based, luminescence, single point | LMP1-induced NF-kappaB luciferase reporter cells | inhibition, % at 12.5 µM | actives 0.69% (n = 350,000) | AID 504558, 2011; in the data active = inhibition above about 41%;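 also: 0% = neutral control wells and 100% = reference inhibitor control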
# MITF TRPM1 inh = inhibitors of MITF-dependent TRPM1 promoter reporter, primary screen, cell-based, SK-MEL-5, single point, luciferase | actives 0.83% (n = 330,000) | inhibition, % at 12.5 µM | AID 488899, 2010 | SK-MEL-5 TRPM1 promoter luciferase, 24 h;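 active = mean inhibition across replicates of 60% or more, whatever share of single replicates reaches that level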
# Gli-Sufu antag = Gli-Sufu pathway antagonists, primary screen, luciferase luminescence, Sufu-KO-LIGHT cells, uHTS; inhibition, % at 5 µM; actives 0.74% (n = 340,000); Sufu-KO-LIGHT fibroblasts, Gli luciferase reporter luminescence;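 active = inhibition above about 55%, limit read from the data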;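 also: 0% = DMSO-treated cells and 100% = wells with medium but no cells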
# Shn3 inh set2 = reduction of Shn3 3'UTR firefly luciferase signal, primary screen, Schnurri-3 inhibitor project, cell-based, Clone20 osteoblasts, set 2 | Clone20 osteoblast Shn3 3'UTR firefly luciferase, 24 h | inhibition, % at 12.5 µM | actives 0.52% (n = 360,000);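 active = mean inhibition of at least 75% with every replicate also reaching 75%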;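 also: 0% = median of neutral control wells and 100% = pilot-screen positive control compound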
# 697 NFkB conf = PMA/ionomycin-induced NF-kB reporter inhibitors, 697 retest, confirmation, B-cell NF-kB inhibitor project, cell-based, luminescence, single concentration. shares compounds with 697 NFkB inh. 697 B-cell NF-kB luciferase, 16 h. inhibition, % at 4 µM. actives 35% (n = 2,000). AID 449746, 2010; in the data active = inhibition mostly above about 28%, no sharp cut-off; inactive = mostly below about 22%
# Numbers without * were called inactive; i = inactive; · = not tested or not shown. Shown are actives, neighbours in structure and some others; about 2.3% of the full set was active somewhere.
SMILES,Jurkat NFkB inh,697 NFkB inh,EBV LMP1 NFkB,MITF TRPM1 inh,Gli-Sufu antag,Shn3 inh set2,697 NFkB conf
CCN(CC)c1ccc(/C=C2/C(=O)ON=C2C)cc1,14,40*,14,9,-11,20,36*
C=CCNC(=O)NC(=O)COn1nnc2ccc(S(=O)(=O)N(C)C)cc21,5,-37,-4,0,-16,-36,·
COC(=O)c1c(NC(=O)C(C)(C)C)csc1C,3,0,5,2,-1,8,·
Cc1ccc(-n2nc3ccc(NC(=O)c4ccco4)cc3n2)cc1,-69,-79,-31,-36,-6,-10,·
CCOC(=O)CSc1nnc(COc2cccc(C)c2)o1,6,14,-9,-6,3,-3,·
C=CCn1c(CSc2nc3ccccc3s2)nnc1SCC(=O)OCC,7,-4,-12,2,-2,-9,·
COc1cc(NC2=CC(=O)CC(C)(C)C2)cc(OC)c1OC,5,14,14,10,18,10,·
c1ccc(-c2noc(-c3ccc4ccccc4c3)n2)cc1,-100,-354,9,43,17,29,-359
COc1ccc(C(=O)Nc2nc3c(s2)CCCC3)cc1S(=O)(=O)N1CCCc2ccccc21,-48,i,-10,9,16,37,i
COc1cc(NC(=O)CN2C(=O)CN(C)C2=O)c(C)cc1[N+](=O)[O-],4,10,-1,13,0,10,·
CC(C)c1nc(SCC(=O)Nc2nc3c(s2)CCCC3)c2ccccc2n1,-3,-170,-4,17,8,1,·
O=c1cc(-c2ccc(O)c(-c3c(O)cc(O)c4c(=O)cc(-c5ccc(O)cc5)oc34)c2)oc2cc(O)cc(O)c12,-4,40*,-27,-2,-9,10,14
CCOC(=O)C1CCCCN1C(=O)CCc1c(C)nc2cc(-c3ccccc3)nn2c1C (stereo not drawn),20,35*,17,·,25,15,27
CCOC(=O)CN(C)Cc1cn[nH]c1-c1ccc2cc(OC)ccc2c1,10,-11,2,-17,-12,6,·
COc1cc2c(cc1NC(=O)CSCC(=O)O)oc1ccccc12,3,36*,7,25,-4,5,-1
Cc1ccccc1-n1c(SCc2c(C)noc2C)nnc1-c1c[nH]c2ccccc12,-10,40*,18,3,21,0,41*
COc1ccc(NC(=O)C2(C)Cc3c(-c4ccc(NC(C)=O)cc4)ccnc3O2)cc1 (stereo not drawn),·,·,·,·,·,10,·
CC1CCc2c(sc3nc(C(C)(C)C)nc(N4CCN(C(=O)CCl)CC4)c23)C1 (stereo not drawn),23,40*,-16,17,10,24,27*
COc1cccc(N(C(=O)c2ccco2)C(C(=O)NC2CCCC2)c2cccnc2)c1 (stereo not drawn),1,16,8,2,9,-28,·
NC(=O)c1nn(-c2ccc(Oc3ccccc3)cc2)c(=O)cc1O,-4,7,0,0,-24,-1,·
COc1ccc(CNC(=O)c2cc3c(=O)[nH]c4ccccc4c3n2C)cc1,10,23,11,-14,4,-6,·
CCOC(=O)c1c(NC(=O)c2ccco2)sc2c1CCCC2,0,-8,19,6,7,2,·
Cc1nc2c(-c3ccccc3)cnn2c(N)c1-c1ccccc1,-97,-428,3,6,56*,16,-248
Cc1ccc(OCCSc2nnc(C)c(=O)n2N)cc1,3,7,-4,-11,-7,-11,·
CC(=O)N1c2ccc(S(=O)(=O)N3CCCC3C(=O)Nc3ccc(C)cc3)cc2CC1C (stereo not drawn),-14,-8,3,-8,-6,8,·
SMILES,Jurkat NFkB inh,697 NFkB inh,EBV LMP1 NFkB,MITF TRPM1 inh,Gli-Sufu antag,Shn3 inh set2,697 NFkB conf
Nc1nc(-c2cc(-c3ccccc3)no2)cs1,-92,-198,-24,-74,-84,-17,·
Cc1c(CCC(=O)N[C@@H](C)C(=O)O)c(=O)oc2cc3oc4c(c3cc12)CCCC4,12,41*,20,·,11,36,18
COc1ccccc1NS(=O)(=O)c1ccc(-c2cnc(C3CC3)o2)cc1,48,-25,9,29,2,32,·
CC(C)Cn1c2c(c(O)c(C(=O)Nc3nc4ccccc4s3)c1=O)CCCC2,-9,-11,7,4,-2,-6,·
Cc1nc2cc(-c3cccc(F)c3)nn2c(C)c1CCC(=O)NC(C)CCc1ccco1 (stereo not drawn),24,42*,24,53,26,67,37*
COCCCNC(=S)Nc1ccc2nc3n(c(=O)c2c1)CCCCC3,-10,35*,1,-12,-3,10,4
CCCNC(=O)c1ccc(N2CCC3(CC2)CC(c2cccc(Br)c2)=NO3)c(NC(=O)c2ccc(Cl)c([N+](=O)[O-])c2)c1,11,37*,2,44,5,9,26*
CCOC(=O)C1CCC/C1=N\NC(=O)CN(c1cc(OC)ccc1OC)S(=O)(=O)c1ccccc1 (stereo not drawn),22,1,1,-3,-26,-2,·
NC(=O)CSc1nnc(-c2ccc3c(c2)OCO3)o1,-52,-38,-24,-15,-61,-52,·
COC(=O)c1c(NC(=O)c2ccccc2N(C)S(=O)(=O)c2ccccc2)sc2c1CCCC2,·,·,16,35,6,70,·
CCC(CO)Oc1cc(NCc2ccc(O)cc2)c2ncn(C(C)C)c2c1 (stereo not drawn),5,16,3,-9,1,-17,·
CCOc1cc(/C=N\Nc2nc(Nc3ccccc3)nc(N3CCOCC3)n2)ccc1OC(=O)c1ccco1,-62,59*,-12,-67,36,29,46*
CCN(c1ccc(OC)cc1)S(=O)(=O)c1ccc(-c2cc(C)no2)s1,31,-8,-8,10,14,13,·
O=S(=O)(c1ccccc1)c1nc(-c2ccccc2Cl)oc1NCCCN1CCOCC1,-3,-7,-2,6,-17,16,·
Cc1ccc2oc(-c3ccc(NC(=O)CC(C)C)cc3)nc2c1,-130,-255,-14,-97,-109,-65,-227
C/C(=N\NS(=O)(=O)c1ccc(C)cc1)c1ccc(C)o1,-4,-18,-6,-5,34,10,·
COc1ccc(/C=C2\N=C(SC)N(c3ccccc3OC)C2=O)cc1,18,i,-1,-11,-14,14,i
